The full data set covers some 7,900 targets. This sample favours those with a hit. About 0.6% of all pairs of compound and target were hits. Values without a mark were called inactive.
Columns and labels:
Test in all cases: log2 fold change, soluble protein after heating vs DMSO (PISA); higher = thermal stabilisation; K562 cells, 10 uM, 30 min; active = over 0.2 and 3.5 SD of the protein, either way, in both replicates (recomputed)
[1] = compound: CC1=C(C=C(C=C1)NC(=O)C2=CC(=CC=C2)C(C)(C)C#N)NC3=CC4=C(C=C3)N=CN(C4=O)C
Outline: (§1)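 K562 cells at 2×10^6 cells/mL were treated with 10 μM compound for 30 min. Aliquots were heated for 3 min across 48°C-58°C, pooled, and extracted in PBS with 0.5% NP-40 at 4°C; soluble protein was the supernatant after 21,000xg for 90 min. Soluble protein was quantified by TMTpro 16plex LC-MS/MS with channel sums equalised, and reported as log2 fold change in thermal stability against DMSO controls, with values from duplicates.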

[2] = compound: CC1=C(C=C(C=C1)NC(=O)C2=CC(=CC=C2)N(C)C)NC(=O)C3=CC=C(C=C3)O
Outline: as §1

[3] = compound: CC1=CC=C(C=C1)SC2=C3C=C(SC3=CN=C2)C(=O)N
Outline: as §1

[4] = compound: CC1=NC(=CC=C1)C2=C(N=C(N2)C(C)(C)C)C3=CC4=NC=CN=C4C=C3
Outline: as §1

Nexturastat A = compound: CCCCN(Cc1ccc(C(=O)NO)cc1)C(=O)Nc1ccccc1 [Nexturastat A]
Outline: as §1

vemurafenib = compound: CCCS(=O)(=O)Nc1ccc(F)c(C(=O)c2c[nH]c3ncc(-c4ccc(Cl)cc4)cc23)c1F [vemurafenib]
Outline: as §1

[5] = compound: CCCS(=O)(=O)Nc1ccc(F)c(C(=O)c2c[nH]c3ncc(Cl)cc23)c1F
Outline: as §1

[6] = compound: CCCc1cc(C)[nH]c(=O)c1CNC(=O)c1cc(-c2ccnc(N3CCN(C)CC3)c2)cc2c1cnn2C(C)C
Outline: as §1

givinostat = compound: CCN(CC)Cc1ccc2cc(COC(=O)Nc3ccc(C(=O)NO)cc3)ccc2c1 [givinostat]
Outline: as §1

barasertib = compound: CCN(CCCOc1ccc2c(Nc3cc(CC(=O)Nc4cccc(F)c4)[nH]n3)ncnc2c1)CCOP(=O)(O)O [barasertib]
Outline: as §1

[7] = compound: CC[C@@H]1C(=O)N(C)c2cnc(Nc3ccc(C(=O)NC4CCN(C)CC4)cc3OC)nc2N1C1CCCC1
Outline: as §1

volasertib = compound: CC[C@@H]1C(=O)N(C)c2cnc(Nc3ccc(C(=O)N[C@H]4CC[C@H](N5CCN(CC6CC6)CC5)CC4)cc3OC)nc2N1C(C)C [volasertib]
Outline: as §1

epoxomicin = compound: CC[C@H](C)[C@@H](C(=O)N[C@@H]([C@@H](C)O)C(=O)N[C@@H](CC(C)C)C(=O)[C@]1(CO1)C)NC(=O)[C@H]([C@@H](C)CC)N(C)C(=O)C [epoxomicin]
Outline: as §1

[8] = compound: CCn1c(C(=O)N(C2CC2)C2CC2)cc2c3c(ncn3C)c(Nc3cc(C)n(C)n3)nc21
Outline: as §1

[9] = compound: CCn1cc(-c2ccnc3[nH]c(-c4cccc(CN(C)C)c4)cc23)c(-c2ccc(NC(=O)N(C)C)cc2)n1
Outline: as §1

[10] = compound: CN(C)CC(=O)Nc1ccc2[nH]c(=O)c3ccccc3c2c1
Outline: as §1

rosiglitazone = compound: CN(CCOC1=CC=C(C=C1)C[C@H]2C(=O)NC(=O)S2)C3=CC=CC=N3 (racemic) [rosiglitazone]
Outline: as §1

[11] = compound: CN1C2=C(C3=C1C(=O)N(N=C3)CC4=CC(=CC=C4)N)SC(=C2)S(=O)C
Outline: as §1

[12] = compound: CN1CCC(CNc2ccc3ncc(-c4cccc(OC(F)(F)F)c4)n3n2)CC1
Outline: as §1

[13] = compound: CC[C@H](C)N1C=C(C2=C(C=C(C=C21)C3=CN=C(C=C3)N4CCNCC4)C(=O)NCC5=C(C=C(NC5=O)C)C)C
Outline: as §1

NME7 (UniProt Q9Y5B8)
Sequence of UniProt Q9Y5B8 (Q9Y5B8 whole entry, looked up): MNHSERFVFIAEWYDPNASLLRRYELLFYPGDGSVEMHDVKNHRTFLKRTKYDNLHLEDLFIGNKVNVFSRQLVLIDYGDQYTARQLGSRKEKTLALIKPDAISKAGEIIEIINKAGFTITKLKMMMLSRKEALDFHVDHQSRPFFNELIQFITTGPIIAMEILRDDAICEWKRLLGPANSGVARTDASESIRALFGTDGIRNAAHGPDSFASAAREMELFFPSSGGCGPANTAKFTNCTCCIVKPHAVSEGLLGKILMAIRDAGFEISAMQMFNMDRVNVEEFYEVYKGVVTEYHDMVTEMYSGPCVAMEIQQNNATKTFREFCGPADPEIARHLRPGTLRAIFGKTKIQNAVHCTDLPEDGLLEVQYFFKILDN
log2 fold change [1]: -0.008 | log2 fold change [2]: -0.089 | log2 fold change [3]: -0.021 | log2 fold change [4]: 0.059 | log2 fold change (Nexturastat A): 0.024 | log2 fold change (vemurafenib): -0.037 | log2 fold change [5]: 0.081 | log2 fold change [6]: -0.06 | log2 fold change (givinostat): -0.202 | log2 fold change (barasertib): 0.042 | log2 fold change [7]: -0.014 | log2 fold change (volasertib): -0.358 (active) | log2 fold change (epoxomicin): -0.072 | log2 fold change [8]: -0.033 | log2 fold change [9]: -0.044 | log2 fold change [10]: -0.045 | log2 fold change (rosiglitazone): 0.104 | log2 fold change [11]: 0.014 | log2 fold change [12]: -0.314

NCOR1 (UniProt O75376)
Sequence of UniProt O75376 (O75376 whole entry, looked up): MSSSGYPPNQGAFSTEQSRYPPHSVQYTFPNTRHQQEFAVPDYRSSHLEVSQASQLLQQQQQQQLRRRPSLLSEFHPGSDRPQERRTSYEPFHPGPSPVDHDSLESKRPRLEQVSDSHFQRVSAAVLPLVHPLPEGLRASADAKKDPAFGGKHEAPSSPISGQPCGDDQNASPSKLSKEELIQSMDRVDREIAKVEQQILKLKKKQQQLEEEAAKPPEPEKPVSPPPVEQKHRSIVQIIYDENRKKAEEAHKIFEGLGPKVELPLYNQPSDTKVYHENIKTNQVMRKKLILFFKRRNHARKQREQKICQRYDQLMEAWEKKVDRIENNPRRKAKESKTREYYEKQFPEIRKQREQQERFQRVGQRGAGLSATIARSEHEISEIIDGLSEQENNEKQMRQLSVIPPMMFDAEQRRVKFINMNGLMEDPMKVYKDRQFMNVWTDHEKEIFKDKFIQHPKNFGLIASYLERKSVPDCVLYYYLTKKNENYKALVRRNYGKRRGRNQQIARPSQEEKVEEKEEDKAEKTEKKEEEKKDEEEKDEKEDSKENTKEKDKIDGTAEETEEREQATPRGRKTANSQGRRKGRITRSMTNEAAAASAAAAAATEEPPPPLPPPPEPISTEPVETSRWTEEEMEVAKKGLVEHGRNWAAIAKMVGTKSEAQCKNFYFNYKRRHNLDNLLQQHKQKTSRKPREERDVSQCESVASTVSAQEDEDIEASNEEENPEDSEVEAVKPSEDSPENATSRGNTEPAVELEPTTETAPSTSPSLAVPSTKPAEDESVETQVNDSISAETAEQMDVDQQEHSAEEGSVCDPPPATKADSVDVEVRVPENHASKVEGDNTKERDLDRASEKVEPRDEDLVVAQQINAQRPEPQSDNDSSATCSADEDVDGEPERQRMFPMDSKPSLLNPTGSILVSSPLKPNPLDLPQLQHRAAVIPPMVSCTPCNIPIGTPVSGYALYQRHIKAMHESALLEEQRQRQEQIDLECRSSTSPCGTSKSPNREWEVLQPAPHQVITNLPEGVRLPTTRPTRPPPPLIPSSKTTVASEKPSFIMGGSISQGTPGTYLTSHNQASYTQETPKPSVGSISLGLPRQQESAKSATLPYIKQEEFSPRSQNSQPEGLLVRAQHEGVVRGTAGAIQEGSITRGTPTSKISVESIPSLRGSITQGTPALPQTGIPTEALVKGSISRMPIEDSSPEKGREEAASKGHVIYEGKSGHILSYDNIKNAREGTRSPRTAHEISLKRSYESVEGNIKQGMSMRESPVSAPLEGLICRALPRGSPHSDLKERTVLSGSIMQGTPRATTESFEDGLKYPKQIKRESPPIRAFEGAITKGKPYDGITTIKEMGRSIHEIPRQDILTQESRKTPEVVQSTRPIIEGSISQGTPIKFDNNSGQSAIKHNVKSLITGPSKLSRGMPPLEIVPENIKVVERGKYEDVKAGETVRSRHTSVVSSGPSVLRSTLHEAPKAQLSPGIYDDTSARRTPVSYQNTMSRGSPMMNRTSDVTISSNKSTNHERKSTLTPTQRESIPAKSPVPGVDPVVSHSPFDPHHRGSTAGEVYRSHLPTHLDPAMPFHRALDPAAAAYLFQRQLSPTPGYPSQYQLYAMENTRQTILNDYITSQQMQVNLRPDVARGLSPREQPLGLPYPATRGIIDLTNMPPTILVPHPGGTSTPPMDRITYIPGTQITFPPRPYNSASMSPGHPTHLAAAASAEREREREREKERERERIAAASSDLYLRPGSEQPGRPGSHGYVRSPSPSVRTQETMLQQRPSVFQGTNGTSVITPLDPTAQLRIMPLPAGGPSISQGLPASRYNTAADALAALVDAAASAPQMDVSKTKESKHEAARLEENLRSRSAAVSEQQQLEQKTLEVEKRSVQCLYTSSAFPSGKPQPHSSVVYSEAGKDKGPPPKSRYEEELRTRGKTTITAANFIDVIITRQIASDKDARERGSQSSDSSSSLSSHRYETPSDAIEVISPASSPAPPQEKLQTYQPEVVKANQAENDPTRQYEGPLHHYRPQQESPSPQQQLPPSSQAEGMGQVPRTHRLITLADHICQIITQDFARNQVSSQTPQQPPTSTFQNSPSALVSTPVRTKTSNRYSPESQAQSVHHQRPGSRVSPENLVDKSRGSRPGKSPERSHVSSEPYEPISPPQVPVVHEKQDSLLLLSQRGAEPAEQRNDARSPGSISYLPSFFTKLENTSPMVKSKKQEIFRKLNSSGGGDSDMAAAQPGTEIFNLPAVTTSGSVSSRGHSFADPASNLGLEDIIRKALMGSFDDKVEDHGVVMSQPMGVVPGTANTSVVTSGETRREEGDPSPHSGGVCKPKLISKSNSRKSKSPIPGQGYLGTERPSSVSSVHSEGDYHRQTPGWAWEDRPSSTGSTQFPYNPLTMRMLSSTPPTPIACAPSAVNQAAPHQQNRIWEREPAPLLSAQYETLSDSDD
log2 fold change [1]: -0.035 | log2 fold change [2]: -0.075 | log2 fold change [3]: -0.195 | log2 fold change [4]: 0.101 | log2 fold change (Nexturastat A): -0.079 | log2 fold change (vemurafenib): 0.01 | log2 fold change [5]: -0.149 | log2 fold change [6]: -0.079 | log2 fold change (givinostat): 0.014 | log2 fold change (barasertib): -0.094 | log2 fold change [7]: -0.034 | log2 fold change (volasertib): -0.021 | log2 fold change [13]: 0.142 | log2 fold change (epoxomicin): 0.07 | log2 fold change [8]: -0.066 | log2 fold change [9]: 0.046 | log2 fold change [10]: 0.048 | log2 fold change (rosiglitazone): 0.044 | log2 fold change [11]: 0.033 | log2 fold change [12]: -0.045

MON1A (UniProt Q86VX9)
Sequence of UniProt Q86VX9 (Q86VX9 whole entry, looked up): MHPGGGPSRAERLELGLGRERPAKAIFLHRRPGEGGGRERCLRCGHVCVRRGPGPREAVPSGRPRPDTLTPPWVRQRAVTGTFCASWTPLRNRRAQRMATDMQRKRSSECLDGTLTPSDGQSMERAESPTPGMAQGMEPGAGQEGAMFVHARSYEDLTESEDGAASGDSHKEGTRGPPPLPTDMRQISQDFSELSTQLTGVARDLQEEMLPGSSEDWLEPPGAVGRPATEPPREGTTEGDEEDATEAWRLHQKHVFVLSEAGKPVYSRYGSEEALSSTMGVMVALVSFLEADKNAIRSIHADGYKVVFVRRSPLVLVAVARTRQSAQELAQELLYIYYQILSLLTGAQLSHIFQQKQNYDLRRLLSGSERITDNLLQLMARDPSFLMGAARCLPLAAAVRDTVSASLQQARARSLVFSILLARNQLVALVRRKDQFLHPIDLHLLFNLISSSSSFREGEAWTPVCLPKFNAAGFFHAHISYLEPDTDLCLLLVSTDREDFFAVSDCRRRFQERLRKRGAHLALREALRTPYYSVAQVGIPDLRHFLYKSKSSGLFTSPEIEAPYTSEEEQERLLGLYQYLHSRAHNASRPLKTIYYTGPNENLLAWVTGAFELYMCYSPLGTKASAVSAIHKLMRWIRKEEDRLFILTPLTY
log2 fold change [1]: 0.055 | log2 fold change [2]: 0.004 | log2 fold change [3]: -0.061 | log2 fold change [4]: 0.061 | log2 fold change (Nexturastat A): 0.015 | log2 fold change [5]: -0.011 | log2 fold change [6]: 0.009 | log2 fold change (givinostat): 0.008 | log2 fold change (barasertib): 0.065 | log2 fold change [7]: -0.11 | log2 fold change (volasertib): -0.012 | log2 fold change [13]: -0.141 | log2 fold change (epoxomicin): -0.101 | log2 fold change [8]: 0.004 | log2 fold change [9]: 0.003 | log2 fold change (rosiglitazone): 0.134 | log2 fold change [11]: 0.032 | log2 fold change [12]: -0.041

MSH3 (UniProt P20585)
Sequence of UniProt P20585 (P20585 whole entry, looked up): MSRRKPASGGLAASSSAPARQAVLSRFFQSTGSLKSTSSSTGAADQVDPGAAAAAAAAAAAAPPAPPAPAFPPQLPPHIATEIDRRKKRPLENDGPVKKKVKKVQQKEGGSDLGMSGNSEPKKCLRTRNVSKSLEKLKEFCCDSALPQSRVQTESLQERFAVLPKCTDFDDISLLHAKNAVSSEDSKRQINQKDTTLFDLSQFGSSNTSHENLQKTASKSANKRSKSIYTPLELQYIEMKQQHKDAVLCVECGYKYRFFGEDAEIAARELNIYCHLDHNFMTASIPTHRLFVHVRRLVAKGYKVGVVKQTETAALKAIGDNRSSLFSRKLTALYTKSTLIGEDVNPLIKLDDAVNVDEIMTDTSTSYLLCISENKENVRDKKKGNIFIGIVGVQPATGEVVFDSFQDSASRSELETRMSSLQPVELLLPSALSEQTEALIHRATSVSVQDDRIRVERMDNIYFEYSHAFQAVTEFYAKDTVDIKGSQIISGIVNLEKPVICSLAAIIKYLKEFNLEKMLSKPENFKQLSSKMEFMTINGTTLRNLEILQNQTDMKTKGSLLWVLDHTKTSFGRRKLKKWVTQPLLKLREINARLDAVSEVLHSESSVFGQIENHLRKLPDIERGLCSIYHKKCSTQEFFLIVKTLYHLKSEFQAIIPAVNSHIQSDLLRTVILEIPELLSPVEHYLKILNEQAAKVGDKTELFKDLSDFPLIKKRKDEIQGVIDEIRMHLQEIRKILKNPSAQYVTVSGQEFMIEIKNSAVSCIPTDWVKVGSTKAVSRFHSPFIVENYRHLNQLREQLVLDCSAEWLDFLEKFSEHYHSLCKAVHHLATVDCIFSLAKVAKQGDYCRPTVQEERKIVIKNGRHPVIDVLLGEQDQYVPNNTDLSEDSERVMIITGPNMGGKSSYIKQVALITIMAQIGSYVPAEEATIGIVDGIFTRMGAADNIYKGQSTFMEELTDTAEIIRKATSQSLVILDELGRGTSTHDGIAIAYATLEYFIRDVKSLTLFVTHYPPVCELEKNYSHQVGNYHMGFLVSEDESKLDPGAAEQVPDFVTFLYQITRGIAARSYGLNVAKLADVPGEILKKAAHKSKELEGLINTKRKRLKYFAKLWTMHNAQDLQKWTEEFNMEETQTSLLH
log2 fold change [1]: 0.029 | log2 fold change [2]: -0.033 | log2 fold change [3]: 0.021 | log2 fold change [4]: -0.101 | log2 fold change (Nexturastat A): -0.015 | log2 fold change (vemurafenib): 0.019 | log2 fold change [5]: 0.053 | log2 fold change [6]: -0.013 | log2 fold change (givinostat): 0.002 | log2 fold change (barasertib): -0.001 | log2 fold change [7]: -0.032 | log2 fold change (volasertib): -0.179 | log2 fold change [13]: -0.003 | log2 fold change (epoxomicin): 0.062 | log2 fold change [8]: -0.072 | log2 fold change [9]: -0.019 | log2 fold change [10]: -0.028 | log2 fold change (rosiglitazone): 0.019 | log2 fold change [11]: -0.008 | log2 fold change [12]: 0.047

NUMBL (UniProt Q9Y6R0)
log2 fold change [1]: 0.011 | log2 fold change [2]: -0.045 | log2 fold change [3]: -0.018 | log2 fold change [4]: -0.081 | log2 fold change (Nexturastat A): 0.121 | log2 fold change (vemurafenib): -0.144 | log2 fold change [5]: -0.005 | log2 fold change [6]: 0.249 | log2 fold change (givinostat): 0 | log2 fold change (barasertib): 0.069 | log2 fold change (volasertib): 0.019 | log2 fold change [13]: 0.073 | log2 fold change (epoxomicin): -0.01 | log2 fold change [8]: 0.023 | log2 fold change [9]: 0.007 | log2 fold change [10]: -0.023 | log2 fold change (rosiglitazone): -0.051 | log2 fold change [11]: 0.041 | log2 fold change [12]: -0.259

MRPS21 (UniProt P82921)
log2 fold change [1]: 0.015 | log2 fold change [2]: -0.059 | log2 fold change [3]: 0.215 | log2 fold change [4]: 0.107 | log2 fold change (Nexturastat A): 0.093 | log2 fold change (vemurafenib): 0.079 | log2 fold change [5]: 0.132 | log2 fold change [6]: -0.018 | log2 fold change (givinostat): -0.016 | log2 fold change (barasertib): -0.156 | log2 fold change [7]: 0.062 | log2 fold change (volasertib): -0.008 | log2 fold change [13]: 0.063 | log2 fold change (epoxomicin): 0.064 | log2 fold change [8]: -0.052 | log2 fold change [10]: 0.058 | log2 fold change (rosiglitazone): 0.165 | log2 fold change [11]: -0.205

NA, A0A494C071
log2 fold change [4]: 0.011 | log2 fold change (Nexturastat A): -0.081 | log2 fold change (vemurafenib): -0.142 | log2 fold change [6]: -0.159 | log2 fold change (barasertib): 0.043 | log2 fold change [7]: -1.54 (active) | log2 fold change [13]: 0.38 | log2 fold change (epoxomicin): -0.11 | log2 fold change [9]: 0.189 | log2 fold change [10]: -0.122 | log2 fold change (rosiglitazone): 0.125 | log2 fold change [11]: -0.028 | log2 fold change [12]: -1.73 (active)

NMU (UniProt P48645)
Sequence of UniProt P48645 (P48645 whole entry, looked up): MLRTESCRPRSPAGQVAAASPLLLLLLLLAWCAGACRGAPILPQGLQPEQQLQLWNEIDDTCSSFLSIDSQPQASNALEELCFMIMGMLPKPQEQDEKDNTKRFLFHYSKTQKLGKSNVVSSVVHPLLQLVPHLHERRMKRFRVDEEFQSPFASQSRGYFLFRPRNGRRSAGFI
log2 fold change [2]: -0.052 | log2 fold change [3]: 0.09 | log2 fold change [4]: 0.411 (active) | log2 fold change (Nexturastat A): 0.283 | log2 fold change (vemurafenib): 0.067 | log2 fold change [5]: -0.127 | log2 fold change (givinostat): 0.001 | log2 fold change (barasertib): 0.002 | log2 fold change [7]: 0.094 | log2 fold change (volasertib): 0.072 | log2 fold change [13]: 0 | log2 fold change (epoxomicin): 0.077 | log2 fold change [8]: -0.044 | log2 fold change [9]: 0.008 | log2 fold change [10]: -0.017 | log2 fold change (rosiglitazone): -0.021 | log2 fold change [11]: -0.008 | log2 fold change [12]: 0.271
